This is a sample that favours compounds with a hit; in the whole collection about 19% have one here.
KB-3-1 tox: kills parental KB-3-1 adenocarcinoma cells | 400,000 tested, 1.4% active | AID 1347075 | KB-3-1 viability, CellTiter-Glo ATP luminescence, 72 h | Potency, µM (series often up to 46.1 µM), hits mostly cytotoxic; further: nearly all actives have a fitted effect of over 60% in size
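Cytotoxicity in the drug-sensitive parental line KB-3-1 was scored as loss of CellTiter-Glo luminescence following 72 h incubation with compound. Values come from curve fitting of normalized concentration-response data.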
HT1080-NT tox: kills 2HG-producing HT-1080-NT fibrosarcoma cells; AID 686970; HT-1080-NT fibrosarcoma viability, CellTiter-Glo ATP luminescence, 48 h; 360,000 tested, 1.6% active; Potency, µM (series often up to 46.1 µM), for the others: top-dose activity, negative = less viability, actives largely listed as cytotoxic;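 further: NT is the 2HG producing partner of a matched IDH1 knockdown line; 0% = DMSO-treated cells and -100% = media-only wells without cells; nearly all actives have a fitted effect of over 55% in size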
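Luminescent CellTiter-Glo readout after 48 hours of compound exposure at 37 degrees C defined viability of HT-1080-NT cells. Activity was normalized to DMSO wells and cell-free media wells; concentration-response curves were fitted and assigned curve classes.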
KB-V1 MDR tox: KB-V1 MDR subline cytotoxicity | KB-V1 MDR cells viability, CellTiter-Glo, 72 h | Potency, µM (doses to about 46.1 µM), actives largely listed as cytotoxic | 400,000 tested, 3.4% active; further: nearly all actives have a fitted effect of over 60% in size
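Cells of the MDR subline KB-V1 are plated, dosed with compound at multiple concentrations, and incubated 72 h at 37 degrees C; CellTiter-Glo is then added and luminescence read after 10 min.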
TDP1 cell CPT: growth inhibition of DT40 Tdp1-/-;hTDP1 cells with camptothecin (screen for TDP1 inhibitors); chicken DT40 Tdp1-/-;hTDP1 cells + 20 nM CPT, ATP luminescence, 48 h; AID 686979; 420,000 tested, 12% active; Potency, µM (highest dose often 46.2 µM), without a hit: at the top dose activity change, negative = growth inhibition, actives largely listed as inhibitors; further: nearly all actives have a fitted effect of over 55% in size
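Chicken DT40 Tdp1-/- cells stably complemented with human TDP1 were seeded at 400 cells/well in medium containing 20 nM camptothecin, exposed to pin-transferred compounds, and grown at 37 °C for at least 48 hr. Viability was read as ATP luminescence.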
HT1080 IDH1KD tx: kills HT-1080 cells with IDH1 knockdown | HT-1080 IDH1 knockdown viability, ATP luminescence, 48 h | Potency, µM (highest dose often 46.1 µM), without a hit: at the highest dose activity, negative = toxicity, hits mostly cytotoxic | AID 686971 | 360,000 tested, 2% active;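 further: 0% = DMSO wells and -100% = cell-free medium wells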
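Luminescent ATP read-out (CellTiter-Glo, 10 min at room temperature) after 48 h compound exposure at 37 °C gave viability of IDH1-knockdown HT-1080 cells. Activity was normalised to DMSO and cell-free wells, then fitted as concentration-response curves.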
DT40 TDP1 no CPT: qHTS for Inhibitors of human tyrosyl-DNA phosphodiesterase 1 (TDP1): qHTS in cells in absence of CPT; AID 686978, 2013; Potency, µM (series often up to 46.2 µM), inactives show at the top dose activity change, negative = growth inhibition, hits mostly inhibitors; 420,000 tested, 15% active; DT40 Tdp1-/- hTDP1 cells, no CPT, ATP luminescence, 48 h; further: nearly all actives have a fitted effect of over 55% in size
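Growth kinetics read by CellTiter-Glo luminescence after ≥48 hr at 37 °C. Cells: DT40 Tdp1-/- stably carrying human TDP1, 400 per well, compound exposure in the absence of CPT (DMSO vehicle).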
An asterisk follows results filed as active; i = inactive; ? = inconclusive; · = not tested or not shown; [ ] = dose if it differs, or a comment. The call rests on the fitted dose curve; in most records, active means well fitted curve in the direction sought with a large enough effect; inconclusive means small, poorly fitted or top-dose-only effect, or another doubt; inactive means no such curve, though single readings can be large; an effect the other way counts as inactive or inconclusive. Unless noted, on the % scale 0 is the no-effect control and ±100 the full control effect; potency means the concentration at half of the fitted maximal effect.

SMILES	KB-3-1 tox	HT1080-NT tox	KB-V1 MDR tox	TDP1 cell CPT	HT1080 IDH1KD tx	DT40 TDP1 no CPT
Cc1ccc(C)n1/N=C1/NC(=O)CS1	i	-3.4%	i	-21.8%	-5.4%	-5.0%
COc1ccc(Br)cc1CNC(=O)C1CCN(S(=O)(=O)N2CCCC2)CC1	i	0.7%	?	-3.6%	3.4%	-28.6%
CC12CCC(C/C1=N\N=C1\NC(=O)/C(=C\c3ccc(Cl)cc3)S1)C2(C)C (stereo unspecified)	?	16.4µM*	?	?	20.6µM*	?
CCc1ccc(OCC(=O)NNC(=O)c2cc(S(=O)(=O)N3CCOCC3)ccc2N2CCCC2)cc1	i	-4.1%	?	-17.1%	-1.9%	0.4%
Cc1cc(C(=O)COC(=O)c2ccco2)c(C)n1Cc1ccco1	i	-7.7%	i	?	-16.2%	-14.6%
O=C1ON=C(c2ccccc2)/C1=C/c1ccc(-c2ccccc2[N+](=O)[O-])o1	?	-22.7%	?	11.6µM*	?	14.6µM*
CCCOc1ccc(C(=O)NNC(=S)NC(=O)c2ccccc2[N+](=O)[O-])cc1	?	-25.8%	?	10.3µM*	?	10.3µM*
Cc1cc(OCc2cc(C(=O)N3CCN(CC4CC4)CC3)no2)cc(C)c1Cl	?	-17.6%	i	?	?	?
COc1cc(CCC(=O)NNC(=O)c2ccc(Cl)cc2)cc(OC)c1OC	i	7.6%	i	6.7%	9.6%	-0.2%
CCOC(=O)c1ccc(N(CC2CO2)S(=O)(=O)c2ccc(C)cc2)cc1 (stereo unspecified)	i	-0.9%	i	13µM*	-1.1%	16.4µM*
Cc1ccc(C)n1-c1cccc(S(=O)(=O)N2CCOCC2)c1	i	-10.3%	i	-0.8%	-22.6%	?
O=C(CC(SCCO)c1ccc2c(c1)OCO2)c1ccco1 (stereo unspecified)	i	1.4%	i	20.6µM*	7.3%	18.4µM*
COc1cc(OC)cc(C(=O)NCCNc2nc3cc(C)cc(C)c3cc2C#N)c1	i	-16.5%	i	?	-18.5%	23.1µM*
Cc1ccccc1Cn1c(=O)n(Cc2ccc(Cl)cc2)c(=O)c2cccnc21	i	·	i	14.6µM*	·	16.4µM*
Nc1c(OS(=O)(=O)c2ccccc2)cccc1OS(=O)(=O)c1ccccc1	i	-11.7%	?	-22.4%	-0.6%	?
O=C1CCCc2ccccc2N1Cc1ccc(F)cc1	i	-10.1%	i	11.6µM*	0.9%	?
Cc1cccc(N2CCN(C(=O)CCN3C(=O)C4C5C=CC(C5)C4C3=O)CC2C)c1 (stereo unspecified)	i	-1.1%	?	-28.6%	-1.4%	25.9µM*
Cc1ccc(S(=O)(=O)NC2CC2)cc1	i	4.3%	i	-0.5%	4.1%	-12.5%
COc1cc(NS(=O)(=O)c2c(C)oc3c(F)c(F)c(F)c(F)c23)cc(OC)c1OC	i	0.0%	i	23.1µM*	4.7%	18.4µM*
O=C(CSc1nnc2ccccn12)Nc1ccccc1C(=O)O	i	2.8%	i	3.1%	7.5%	-1.3%
Cc1ccc([N+](=O)[O-])c(OCCCN2CCCCCC2)c1	i	-10.8%	?	?	-1.5%	?
COc1ccc(-c2cc(-c3cc(OC)ccc3O)[nH]n2)cc1	i	?	?	20.6µM*	?	?
CCCOc1ccc(CNC(=O)c2ccc3c(c2)N(Cc2ccccc2)CCS3)cc1	·	·	·	?	·	18.4µM*
Cc1ccc(NC(=O)CSc2nc3c(c(=O)[nH]2)CCC3)cc1Cl	i	·	i	-27.0%	·	-21.5%
Cc1cccc(-n2c3nc(=O)[nH]c(=O)c-3cc3c(Cl)cccc32)c1C	i	·	i	0.82µM*	·	0.581µM*
SMILES	KB-3-1 tox	HT1080-NT tox	KB-V1 MDR tox	TDP1 cell CPT	HT1080 IDH1KD tx	DT40 TDP1 no CPT
COc1cccc(N2CCN(c3ccc(S(=O)(=O)N4CCCC4)cc3)CC2)c1	i	13.0%	i	-19.4%	7.6%	-15.2%
COc1cccc(CNC(=O)c2ccc(-n3c(C)cc4c3CCC(C)C4)cc2)c1 (stereo unspecified)	i	·	i	?	·	?
CN(C(=O)c1ccc(NC(=O)Cc2ccc(NC(=O)C3CCN(C(=O)C4CC4)CC3)cc2)cc1)C1CCCC1	i	?	i	-26.5%	-4.2%	-20.3%
COc1cccc(Cn2c(C)c(CNCc3cccc(C)c3)c(C(=O)O)c2C)c1	i	·	i	-25.8%	·	?
CN(CCC(=O)Nc1ccc(Cl)cc1)Cc1ccccc1	?	20.6µM*	i	-21.2%	14.6µM*	?
CCCCOc1ccc(S(=O)(=O)NCc2csc(C)n2)cc1	18.4µM*	?	?	13µM*	-21.8%[9.24 µM]	23.1µM*
Cc1ccc(C(=O)CN2C(=O)NC3(CCCCCC3)C2=O)c(C)c1	i	16.0%	?	-26.6%	10.8%	?
CCCCN(CC)CCNC(=O)c1cc2c(=O)n(C)c3ccccc3c2n1C	?	?	i	18.4µM*	?	14.6µM*
Cn1c(C(=O)NC2CC2)cc2c(=O)n(C)c3ccccc3c21	i	-3.3%	i	?	-1.5%	?
COC(=O)N(C)C[C@@H]1OCc2cnnn2CCCC(=O)N([C@H](C)CO)C[C@@H]1C	i	3.2%	i	-1.3%	16.3%	-2.8%
CCCc1cc(=O)oc2cc(C)cc(OCC(=O)Nc3ccc(CN4CCOCC4)cc3)c12	i	?	?	18.4µM*	?	5.8µM*
COC(=O)c1cccc(C23CC4(C2)[C@H](CN(C)[C@@H]4c2ccccc2)C3c2ccccc2)c1 (stereo partly specified)	i	-17.7%	i	20.6µM*	-8.4%	23.1µM*
CCOC(=O)c1c(NC(=O)COC(=O)c2cccnc2OCC)sc(C(=O)N(CC)CC)c1C	i	0.9%	i	?	-15.8%	18.4µM*
Cc1ccc2c(CN3CCN(C(=O)c4ccc(Br)cc4)CC3)cc(=O)oc2c1	·	·	·	20.6µM*	·	?
O=C(Cn1ncc(Cl)c(Cl)c1=O)NCC1CCCCC1	14.6µM*	?	i	2.59µM*	?	1.84µM*

Source: PubChem
